Where a name gives a salt, the structure may show the parent alone.
system: Saccharomyces cerevisiae BY4741 SeMeCo community; assay: z-score of subpopulation abundance vs DMSO median, subpopulation auxotrophic for U; higher = larger share of this subpopulation than in DMSO controls; settings: 10 µM; 24 h; SM minimal medium; subpopulation (auxotrophy): U
Protocol: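 Fluorescent four-plasmid SeMeCo (self-establishing metabolically cooperating S. cerevisiae BY4741 community; plasmids pH-mRuby2, pL-mWasabi, pU-eCFP, pM-TagRFP657) was grown 24 h in minimal SM medium with each Selleck FDA-approved drug at 10 µM in 384-well plates. Cells were fixed and imaged by high-content confocal microscopy. For each auxotrophic subpopulation (and the prototroph), a z-score gives the deviation from the DMSO vehicle-control population median.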

Compared with `CN(C)C(=O)Oc1cccc([N+](C)(C)C)c1` [Neostigmine Bromide], `CCN(C)C(=O)Oc1cccc([C@H](C)N(C)C)c1` [Rivastigmine Tartrate] is higher in “z-score of subpopulation abundance” value: -0.26 for the first, -0.19 for the second.

Going from `COc1cc2c(cc1OC)C1CC(=O)C(CC(C)C)CN1CC2` (stereo not given) [Tetrabenazine (Xenazine)] to `CCC1=C[C@H]2CN3CCc4c([nH]c5ccccc45)[C@](C(=O)OC)(C2)[C@H]13` [Catharanthine], the “z-score of subpopulation abundance” value rises from -1.18 to 0.69.

Going from `O=[N+]([O-])C(Br)(CO)CO` [Bronopol] to `CN1[C@@H]2CC[C@H]1C[C@@H](OC(=O)[C@H](CO)c1ccccc1)C2` [Hyoscyamine], the “z-score of subpopulation abundance” value falls from 1.02 to 0.23.

Compared with `NCC(O)c1ccc(O)cc1` (racemic) [(+,-)-Octopamine HCl], `Cc1cc(O)ccc1Cl` [Chlorocresol] is lower in “z-score of subpopulation abundance” value: 0.08 for the first, -0.59 for the second.

Compared with `NC(=O)CN1CCCC1=O` [Piracetam], `C=CN1CCCC1=O.II` [Povidone iodine] is higher in “z-score of subpopulation abundance” value: -0.08 for the first, 0.2 for the second.

First: CC(C)N(CCC(C(N)=O)(c1ccccc1)c1ccccn1)C(C)C (stereo not given) [Disopyramide]
Second: CCN(CC)CCOC(=O)C(O)(c1ccccc1)c1ccccc1 [Benactyzine hydrochloride]
The “z-score of subpopulation abundance” value of the first is lower: -1.21 for the first, 1.08 for the second.

First: CN(C)[C@@H]1C(=O)C(C(N)=O)=C(O)[C@@]2(O)C(=O)C3=C(O)c4c(O)cccc4[C@@](C)(O)[C@H]3C[C@@H]12 [Tetracycline HCl]
Second: CN(C)[C@@H]1C(=O)C(C(N)=O)=C(O)[C@@]2(O)C(=O)C3=C(O)c4c(O)cccc4[C@@](C)(O)[C@H]3[C@H](O)[C@@H]12 [Oxytetracycline Dihydrate]
The “z-score of subpopulation abundance” value of the first is higher: 0.13 for the first, 0.11 for the second.

Compared with `COc1ccc(C=O)cc1` [p-Anisaldehyde], `CC(C)=CCOc1c2occc2cc2ccc(=O)oc12` [Imperatorin] is higher in “z-score of subpopulation abundance” value: -0.66 for the first, 0.23 for the second.

First: COc1ccc2c(c1)[C@]13CCCC[C@@H]1[C@H](C2)N(C)CC3 [Dextromethorphan hydrobromide hydrate]
Second: CN1C(=O)COc2c(C(=O)NC3CN4CCC3CC4)cc(Cl)cc21 (stereo not given) [Azasetron HCl]
The “z-score of subpopulation abundance” value of the first is lower: 0.26 for the first, 0.36 for the second.

First: O=c1cccc2n1C[C@@H]1CNC[C@H]2C1 [Cytisine]
Second: C=C[C@H]1CN2CC[C@H]1C[C@H]2[C@H](O)c1ccnc2ccccc12 [Cinchonidine]
The “z-score of subpopulation abundance” value of the first is lower: -0.25 for the first, 0.59 for the second.

Compared with `CC(=O)OCC1=C(C(=O)O)N2C(=O)C(N)C2SC1` (stereo not given) [7-Aminocephalosporanic acid], `CN1[C@@H]2C[C@@H](OC(=O)[C@H](CO)c3ccccc3)C[C@H]1[C@@H]1O[C@@H]12` [Scopolamine HBr trihydrate] is lower in “z-score of subpopulation abundance” value: 0.52 for the first, 0.18 for the second.

Compared with `CC(=O)O[C@H]1C[C@@H]2CC[C@@H]3[C@H](CC[C@@]4(C)[C@H]3C[C@H]([N+]3(C)CCCCC3)[C@@H]4OC(C)=O)[C@@]2(C)C[C@@H]1[N+]1(C)CCCCC1` [Pancuronium dibromide], `O=C(O[C@H]1C[C@H]2CC[C@@H](C1)[N+]21CCCC1)C(O)(c1ccccc1)c1ccccc1` [Trospium chloride] is lower in “z-score of subpopulation abundance” value: 0.25 for the first, -0.17 for the second.

Compared with `C#C[C@]1(O)C=C[C@H]2[C@@H]3CCC4=CC(=O)CC[C@@H]4[C@H]3CC[C@@]21CC` [Gestodene], `C[C@@H]1CC[C@H]2[C@@H](C)C(=O)O[C@@H]3O[C@@]4(C)CC[C@@H]1[C@]32OO4` [Artemisinin] is higher in “z-score of subpopulation abundance” value: -0.99 for the first, 0.61 for the second.

First: N#Cc1nn(-c2c(Cl)cc(C(F)(F)F)cc2Cl)c(N)c1[S+]([O-])C(F)(F)F (stereo not given) [Fipronil]
Second: CC[C@@]1(O)C(=O)OCc2c1cc1n(c2=O)Cc2cc3ccccc3nc2-1 [Camptothecin]
The “z-score of subpopulation abundance” value of the first is higher: -0.36 for the first, -0.45 for the second.

Going from `O=C(O[C@H]1C[N+]2(CCCOc3ccccc3)CCC1CC2)C(O)(c1cccs1)c1cccs1` [Aclidinium Bromide] to `C[N+]12CCC(CC1)C(OC(=O)C(O)(c1ccccc1)c1ccccc1)C2` (stereo not given) [Clidinium Bromide], the “z-score of subpopulation abundance” value falls from 0.94 to 0.71.

Going from `Nc1nc(N)nc(NC2CC2)n1` [Cyromazine] to `CCOC(=O)Nc1ccc(NCc2ccc(F)cc2)cc1N` [Retigabine], the “z-score of subpopulation abundance” value falls from 0.89 to -0.91.

First: C[CH2][Hg][S]c1ccccc1C(=O)[O-].[Na+] [Thimerosal]
Second: CC(NC(C)(C)C)C(=O)c1cccc(Cl)c1 (stereo not given) [Amfebutamone (Bupropion) HCl]
The “z-score of subpopulation abundance” value of the first is lower: -3.69 for the first, 0.11 for the second.

First: CN1c2ccccc2C(NCCCCCCC(=O)O)c2ccc(Cl)cc2S1(=O)=O (stereo not given) [Tianeptine sodium]
Second: C=CCN1C[C@H](C(=O)N(CCCN(C)C)C(=O)NCC)C[C@@H]2c3cccc4[nH]cc(c34)C[C@H]21 [Cabergoline]
The “z-score of subpopulation abundance” value of the first is lower: -0.4 for the first, 1.05 for the second.

First: CC(C)(O)C(Cl)(Cl)Cl [Chlorobutanol]
Second: C[N+](C)(C)CCCCCCCCCC[N+](C)(C)C [Decamethonium Bromide]
The “z-score of subpopulation abundance” value of the first is higher: 0.13 for the first, 0.01 for the second.

Going from `CN[C@@H]1[C@@H](O)[C@@H](O[C@@H]2[C@@H](O)[C@H](O[C@H]3O[C@H](CN)CC[C@H]3N)[C@@H](N)C[C@H]2N)OC[C@]1(C)O.CN[C@@H]1[C@@H](O)[C@@H](O[C@@H]2[C@@H](O)[C@H](O[C@H]3O[C@H]([C@@H](C)N)CC[C@H]3N)[C@@H](N)C[C@H]2N)OC[C@]1(C)O.CN[C@@H]1[C@@H](O)[C@@H](O[C@@H]2[C@@H](O)[C@H](O[C@H]3O[C@H]([C@@H](C)NC)CC[C@H]3N)[C@@H](N)C[C@H]2N)OC[C@]1(C)O` [Gentamicin Sulfate] to `CNC1CC(N)C(O)C(OC2OC(CO)C(O)C3OC4(OC(C(N)CO)C(O)C(O)C4O)OC23)C1O` (stereo not given) [Hygromycin B], the “z-score of subpopulation abundance” value rises from 0.09 to 0.58.
